Data on 42 compounds can be found in PubChem BioAssay AID1645882 (National Center for Advancing Translational Sciences (NCATS), 2021).

“And” between values parts separate entries of the source, which are not always exact repeats. Equal entries are not always repeated. The campaign covered roughly 16,000 compounds. About 120 (0.75%) were called active. Entries that show only a call come without a potency. Not shown: some 4% with an inconclusive outcome. Calls come from the whole dose curve; as a rule, active = well fitted inhibition curve with a large enough effect; inconclusive = small, poorly fitted or top-dose-only effect; inactive = no such curve, though single readings can be large or run the other way. Only a selection was taken, and actives are over-represented in it overall. Where a structure was tested more than once in an assay, its records may differ in their call.
Potency is the fitted concentration of half-maximal effect.

Chain of Rap guanine nucleotide exchange factor 3 (Homo sapiens) (O95398 whole entry, looked up): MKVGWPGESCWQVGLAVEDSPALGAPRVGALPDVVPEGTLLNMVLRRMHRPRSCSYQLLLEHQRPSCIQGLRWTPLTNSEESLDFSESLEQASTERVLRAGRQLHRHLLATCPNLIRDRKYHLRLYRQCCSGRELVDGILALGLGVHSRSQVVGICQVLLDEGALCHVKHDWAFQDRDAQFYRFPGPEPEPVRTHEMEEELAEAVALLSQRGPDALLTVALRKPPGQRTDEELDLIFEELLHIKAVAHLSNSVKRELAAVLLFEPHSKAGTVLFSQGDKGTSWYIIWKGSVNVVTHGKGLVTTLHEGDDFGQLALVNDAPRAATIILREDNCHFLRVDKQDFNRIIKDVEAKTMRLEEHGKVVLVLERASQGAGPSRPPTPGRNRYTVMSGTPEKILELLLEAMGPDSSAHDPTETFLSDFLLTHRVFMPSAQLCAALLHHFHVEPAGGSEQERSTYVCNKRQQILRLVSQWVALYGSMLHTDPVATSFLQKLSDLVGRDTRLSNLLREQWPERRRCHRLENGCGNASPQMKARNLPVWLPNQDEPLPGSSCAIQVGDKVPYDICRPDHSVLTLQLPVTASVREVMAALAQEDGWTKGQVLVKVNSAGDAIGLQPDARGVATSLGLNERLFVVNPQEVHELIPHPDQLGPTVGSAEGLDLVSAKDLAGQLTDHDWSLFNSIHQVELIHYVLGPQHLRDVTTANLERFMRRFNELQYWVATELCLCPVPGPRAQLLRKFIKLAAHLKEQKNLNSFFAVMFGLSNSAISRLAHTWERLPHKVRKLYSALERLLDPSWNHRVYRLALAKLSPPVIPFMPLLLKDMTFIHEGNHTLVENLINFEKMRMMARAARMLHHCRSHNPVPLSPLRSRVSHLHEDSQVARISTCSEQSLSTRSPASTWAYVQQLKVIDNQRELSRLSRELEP

The target in the assay is Rap guanine nucleotide exchange factor 3 (Homo sapiens) (UniProt O95398). Kind of assay: Validation qHTS for antagonist of cAMP-regulated guanine nucleotide exchange factor 3 (EPAC1). Note: nearly all actives have a fitted effect of over 75% in size. As to conditions: EPAC1 Rap1B-BODIPY-GDP exchange, fluorescence; series mostly up to 150 µM. An excerpt:
Assay Provider (PI): Xiaodong Cheng Ph.D.
The University of Texas Medical Branch, […], TX
In multi-cellular eukaryotic organisms, the effects of cAMP are transduced by two ubiquitously-expressed intracellular cAMP receptors, the classic protein kinase A/cAMP-dependent protein kinase (PKA/cAPK) and the more recently discovered exchange protein directly activated by cAMP/cAMP-regulated guanine nucleotide exchange factor (EPAC/cAMP-GEF). Both PKA and EPAC are ubiquitously expressed in all tissues, and an increase in intracellular cAMP levels will lead to the activation of both PKA and EPAC. Therefore, careful dissections of the individual role and relative contribution of EPAC and PKA within the overall cAMP signaling in various model systems are critical for further elucidating the mechanism of cAMP signaling. To date no EPAC-specific antagonists and agonist, as well as isoform-specific agonists have been reported, and developing EPAC-specific pharmacological probes to determine the physiological functions that EPAC play in the overall cAMP-mediated signaling remains a major challenge within the research field. Furthermore, identified regulators of EPAC may lead to new mechanism-based therapeutic strategies specifically targeting the EPAC / cAMP-signaling components as EPAC has been implicated to play important roles in major human pathological conditions such as diabetes, heart disease, and cancer.
This qHTS will be used to screen the Molecular Libraries Small Molecule Repository (MLSMR) as a concentration-titration series using the NCGC unique quantitative screening (qHTS) platform to find activators for EPAC1. In addition, this assay will also be used as a counterscreen for the EPAC2 qHTS. This fluorescent based assay is developed and validated for EPAC1 that measures exchange using EPAC effector Rap1 complex with BODIPY-GDP, a GDP analog with a tethered fluorophores. Activators are identified by monitoring the change in fluorescence signal as the exchanged free BODIPY-GDP has a reduced fluorescence compared to Rap1-bound BODIPY-GDP. Increase in signal (activation) is the desired outcome for the EPAC1 agonist while no activity in this assay is desired for the EPAC2 agonist counterscreen.
[1] de Rooij, J., Zwartkruis, F. J., Verheijen, M. H., Cool, R. H., Nijman, S. M., Wittinghofer, A., and Bos, J.L. (1998) Nature 396, 474-477.
Briefly, three uL of reagents (100 nM EPAC1, 250 nM RAP1B-BODIPY-GDP, 50 uM GDP) were dispensed into a 1536-well Greiner black solid-bottom medium binding assay plate. Controls and test compounds (23 nL) were transferred to the plate via a Kalypsys pin tool equipped with a 1536-pin array. The plates were centrifuged at 1,000 rpm for 15 seconds followed by 5 minute incubation at room temperature. The assay plates were read at 5 minute intervals for 30 minutes in the ViewLux plate reader using 480nm excitation and 540nm emission filters. The results were normalized to the […] positive control ATA and DMSO.
For `N#C/C(=C\c1ccc(O)c(O)c1)C(=O)NCc1ccccc1`, the Potency entry was “inactive”.

On to `CCCCc1oc2ccccc2c1C(=O)c1cc(I)c(OCCN(CC)CC)c(I)c1`, for which the Potency entry was “inactive”.

Take `COC(=O)N1CCC[C@@]2(CCN(Cc3nccs3)C2)C1`: the Potency entry is “inactive”.

Regarding `Cc1ccccc1C(=O)NC(C)c1nnc2n1CCN(Cc1ccc(F)cc1)CC2` (configuration not stated), the Potency entry was “inactive”.

For `Oc1c(Cl)cc(Cl)c2cccnc12`, the Potency entry was “inactive”.

With `O=C(c1cnccn1)N1CCC2(CCCN(Cc3nccs3)C2)CC1`, the Potency entry was “inactive”.

With `CC(=O)/C=C/c1ccc2c(c1)S(=O)(=O)N(C1CCCC1)[C@H]2CC(C)=O`, the Potency is 56.2 µM (active).

Turning to `CO[C@@H]1[C@@H](O[C@@H]2O[C@H](C)[C@@H](O[C@H]3C[C@@](C)(O)[C@@H](O)[C@H](C)O3)[C@H](N(C)C)[C@H]2O)[C@@H](CC=O)C[C@@H](C)[C@@H](O[C@@H]2CC[C@H](N(C)C)[C@@H](C)O2)/C=C/C=C/C[C@@H](C)OC(=O)C[C@H]1OC(C)=O`, the Potency result is “inactive”.

As to `O=c1c(O)c(-c2ccccc2)oc2cc(O)cc(O)c12`, the Potency entry was “inactive”.

Take `Nc1ncnc2c1nc(Br)n2C1OC2COP(=O)(O)O[C@@H]2C1O` (some centres not stated): the Potency is 0.708 µM (active).

Turning to `COc1ccc(CN2CCC(n3cc(C(=O)N4CCCC4)nn3)CC2)c(OC)c1C`, the Potency result is “inactive”.

Turning to `CCCCCCCCCCCCCCCC[n+]1ccc(C)c2ccccc21`, the Potency was 63.1 µM (active).

Consider `Nc1ccc(O)cc1`, for which the Potency result is “inactive”.

For the compound `CC(C)c1ccc(CN2CCC3(CCC(CNC(=O)c4ccn(C)n4)O3)CC2)cc1` (configuration not stated), the Potency entry was “inactive”.

With `O=C(O)c1cc(O)c2c(c1)[C@H]([C@H]1c3cc(C(=O)O)cc(O)c3C(=O)c3c(O[C@@H]4O[C@H](CO)[C@@H](O)[C@H](O)[C@H]4O)cccc31)c1cccc(O[C@@H]3O[C@H](CO)[C@@H](O)[C@H](O)[C@H]3O)c1C2=O`, the Potency is 100 µM (active).

As for `O=C1C=CC2=C3c4cc(O)c(O)cc4CC3(O)COC2=C1O` (configuration not stated), the Potency is 56.2 µM (active) and 25.1 µM (active).

Take `Cc1cccc(C(=O)NCc2nc(-c3cccc(NC(=O)C4CCCN(C)C4)c3)oc2C)n1` (configuration not stated): the Potency result is “inactive”.

Consider `N#C/C(=C\c1ccc(O)c(O)c1)C(=O)OCCc1cccs1`, for which the Potency was 39.8 µM (active).

Take `Cc1ccc(S(=O)(=O)O)cc1C`: the Potency result was “inactive”.

Consider `O=C(Nc1cccc(C(=O)Nc2ccc(S(=O)(=O)O)c3cc(S(=O)(=O)O)cc(S(=O)(=O)O)c23)c1)Nc1cccc(C(=O)Nc2ccc(S(=O)(=O)O)c3cc(S(=O)(=O)O)cc(S(=O)(=O)O)c23)c1`, for which the Potency was 25.1 µM (active).

On to `O=C(/C=C/c1ccc(O)c(O)c1)OCCc1ccccc1`, for which the Potency result is “inactive”.

On to `C=C1[C@@H](O)[C@H](CC(C)C)N(Cc2ccccc2Br)S1(=O)=O`, for which the Potency was 89.1 µM (active).

Take `C[C@@H](NC(=O)/C(C#N)=C/c1ccc(O)c(O)c1)c1ccccc1`: the Potency result was “inactive”.

On to `N#C/C(=C\c1ccc(O)c(O)c1)C(=O)NCCc1ccccc1`, for which the Potency result was “inactive”.

Turning to `O=C(Nc1ccc([N+](=O)[O-])cc1Cl)c1cc(Cl)ccc1O`, the Potency entry is “inactive”.

For `COc1ccc(-n2c(CNC(=O)c3ccccc3C(F)(F)F)nnc2SC)cc1`, the Potency entry was “inactive”.

Take `Cc1cnc(-n2ncc(C(=O)NCCN3CCOCC3)c2C2CC2)nc1-c1cccs1`: the Potency result is “inactive”.

As to `COC(=O)c1ccc(CN2CCOc3ccc(C(O)c4cccnc4)cc3C2)cc1` (configuration not stated), the Potency result is “inactive”.

With `CCCN1CCC(=O)N([C@H](CO)Cc2ccccc2)CC1`, the Potency entry is “inactive”.

Take `O=c1c(O)c(-c2cc(O)c(O)c(O)c2)oc2cc(O)cc(O)c12`: the Potency was 35.5 µM (active) and 39.8 µM (active) and inactive.

On to `CCc1oc2ccccc2c1C(=O)c1cc(I)c(O)c(I)c1`, for which the Potency was 56.2 µM (active).

For the compound `Oc1cc(O)c2c(c1)O[C@H](c1ccc(O)c(O)c1)[C@@H](O)C2`, the Potency entry was “inactive”.

With `CCCCC/C=C\C/C=C\C/C=C\C/C=C\CCCC(=O)O`, the Potency was 70.8 µM (active) and inactive.

Regarding `CC(N)C(=O)OC(C)(C)Cc1ccc(Cl)cc1` (configuration not stated), the Potency entry is “inactive”.

Turning to `N#CC[C@H](Cc1ccccc1)N1CCN(Cc2ccccc2)CCC1=O`, the Potency entry was “inactive”.

Take `CN(C)c1ccc(/C=C/C=C/c2ccnc3ccccc23)cc1`: the Potency entry is “inactive”.

Take `COCCn1c(=O)c(-c2cc(F)cc(F)c2)nc2cnc(Oc3ccc(OC)cc3)nc21`: the Potency entry is “inactive”.

In the case of `CCC1CN(CCNC(=O)c2cc(C(C)C)nn2C)Cc2cc(OC)ccc2O1` (configuration not stated), the Potency result is “inactive”.

Regarding `CS(=O)(=O)OCCCNCCCOS(C)(=O)=O`, the Potency entry was “inactive”.

In the case of `Cc1ccc2c(Cl)cc(Cl)c(O)c2n1`, the Potency entry was “inactive”.

As for `CN(C)/N=N/c1nc[nH]c1C(N)=O`, the Potency result was “inactive”.

As to `COc1cc(O)c2c(=O)c(O)c(-c3ccc(O)c(O)c3)oc2c1`, the Potency entry is “inactive”.
